In ChEMBL document CHEMBL1961873, “Compounds: GSK PKIS; Assays: Nanosyn kinase panel” (2012):
“And” between values parts separate entries of the source, which are not always exact repeats. Identical values can stand only once.

Tests used:
[1] = biological target: T1, Serine/threonine-protein kinase Nek9 (Homo sapiens) (UniProt Q8TD19); conditions: at 1 µM;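 further: each value is a mean percent inhibition of NEK9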
T1 sequence (whole entry): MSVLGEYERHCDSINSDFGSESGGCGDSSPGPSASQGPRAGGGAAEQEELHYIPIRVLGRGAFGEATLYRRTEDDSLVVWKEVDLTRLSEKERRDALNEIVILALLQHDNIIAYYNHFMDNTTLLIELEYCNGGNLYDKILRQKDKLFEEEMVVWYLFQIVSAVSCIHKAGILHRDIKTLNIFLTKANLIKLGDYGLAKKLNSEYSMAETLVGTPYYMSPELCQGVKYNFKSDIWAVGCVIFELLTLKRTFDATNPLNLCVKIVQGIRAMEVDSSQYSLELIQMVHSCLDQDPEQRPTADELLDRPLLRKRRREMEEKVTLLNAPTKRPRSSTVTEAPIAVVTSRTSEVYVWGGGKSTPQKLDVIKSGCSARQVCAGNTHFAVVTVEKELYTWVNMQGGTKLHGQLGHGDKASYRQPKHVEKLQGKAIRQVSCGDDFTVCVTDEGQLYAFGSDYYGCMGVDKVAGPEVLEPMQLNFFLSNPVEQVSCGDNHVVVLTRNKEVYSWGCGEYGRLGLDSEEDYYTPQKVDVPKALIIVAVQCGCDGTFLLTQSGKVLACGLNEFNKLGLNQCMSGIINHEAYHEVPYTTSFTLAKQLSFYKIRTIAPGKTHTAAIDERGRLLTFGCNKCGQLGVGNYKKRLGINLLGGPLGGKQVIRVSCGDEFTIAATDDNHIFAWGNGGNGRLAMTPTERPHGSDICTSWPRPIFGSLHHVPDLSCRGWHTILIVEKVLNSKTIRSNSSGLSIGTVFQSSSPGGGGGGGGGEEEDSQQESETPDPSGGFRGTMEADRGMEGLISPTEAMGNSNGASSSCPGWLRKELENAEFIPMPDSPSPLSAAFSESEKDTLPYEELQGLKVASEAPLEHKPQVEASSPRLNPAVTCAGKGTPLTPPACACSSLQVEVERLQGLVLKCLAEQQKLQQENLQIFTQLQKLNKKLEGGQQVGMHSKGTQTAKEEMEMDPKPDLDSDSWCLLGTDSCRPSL

[2] = biological target: Serine/threonine-protein kinase PLK1 (Homo sapiens) (UniProt P53350); conditions: at 0.1 µM
[3] = biological target: Serine/threonine-protein kinase PLK1 (Homo sapiens) (UniProt P53350); conditions: at 1 µM
[4] = biological target: T2, Dual specificity protein kinase TTK (Homo sapiens) (UniProt P33981); conditions: at 0.1 µM
T2 sequence (whole entry): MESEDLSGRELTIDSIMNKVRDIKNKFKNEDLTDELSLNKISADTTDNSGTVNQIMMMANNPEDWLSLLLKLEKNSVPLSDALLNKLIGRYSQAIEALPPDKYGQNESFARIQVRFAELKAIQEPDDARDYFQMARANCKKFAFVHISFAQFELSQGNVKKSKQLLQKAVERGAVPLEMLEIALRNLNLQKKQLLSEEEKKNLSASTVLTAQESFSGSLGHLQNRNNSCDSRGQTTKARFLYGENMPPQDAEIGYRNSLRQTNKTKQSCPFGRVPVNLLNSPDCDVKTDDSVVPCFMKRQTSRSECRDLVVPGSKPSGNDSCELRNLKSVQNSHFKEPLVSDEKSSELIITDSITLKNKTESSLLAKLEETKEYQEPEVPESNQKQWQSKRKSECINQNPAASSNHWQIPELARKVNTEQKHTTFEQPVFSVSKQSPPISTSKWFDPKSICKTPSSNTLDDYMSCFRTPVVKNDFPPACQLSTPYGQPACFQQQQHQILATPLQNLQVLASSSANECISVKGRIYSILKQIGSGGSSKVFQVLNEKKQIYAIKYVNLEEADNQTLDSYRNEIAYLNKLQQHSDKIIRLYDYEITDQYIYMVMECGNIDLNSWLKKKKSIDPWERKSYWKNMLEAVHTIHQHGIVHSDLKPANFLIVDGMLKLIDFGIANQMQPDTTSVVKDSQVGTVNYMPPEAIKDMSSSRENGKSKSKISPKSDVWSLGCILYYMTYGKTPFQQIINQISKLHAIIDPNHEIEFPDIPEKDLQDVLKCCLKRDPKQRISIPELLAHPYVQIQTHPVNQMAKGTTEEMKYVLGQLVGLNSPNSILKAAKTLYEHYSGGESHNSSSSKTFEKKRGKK

[5] = tested on: T3, Receptor-type tyrosine-protein kinase FLT3 (Homo sapiens), P36888 [D835Y]; conditions: at 1 µM
T3 sequence (whole entry): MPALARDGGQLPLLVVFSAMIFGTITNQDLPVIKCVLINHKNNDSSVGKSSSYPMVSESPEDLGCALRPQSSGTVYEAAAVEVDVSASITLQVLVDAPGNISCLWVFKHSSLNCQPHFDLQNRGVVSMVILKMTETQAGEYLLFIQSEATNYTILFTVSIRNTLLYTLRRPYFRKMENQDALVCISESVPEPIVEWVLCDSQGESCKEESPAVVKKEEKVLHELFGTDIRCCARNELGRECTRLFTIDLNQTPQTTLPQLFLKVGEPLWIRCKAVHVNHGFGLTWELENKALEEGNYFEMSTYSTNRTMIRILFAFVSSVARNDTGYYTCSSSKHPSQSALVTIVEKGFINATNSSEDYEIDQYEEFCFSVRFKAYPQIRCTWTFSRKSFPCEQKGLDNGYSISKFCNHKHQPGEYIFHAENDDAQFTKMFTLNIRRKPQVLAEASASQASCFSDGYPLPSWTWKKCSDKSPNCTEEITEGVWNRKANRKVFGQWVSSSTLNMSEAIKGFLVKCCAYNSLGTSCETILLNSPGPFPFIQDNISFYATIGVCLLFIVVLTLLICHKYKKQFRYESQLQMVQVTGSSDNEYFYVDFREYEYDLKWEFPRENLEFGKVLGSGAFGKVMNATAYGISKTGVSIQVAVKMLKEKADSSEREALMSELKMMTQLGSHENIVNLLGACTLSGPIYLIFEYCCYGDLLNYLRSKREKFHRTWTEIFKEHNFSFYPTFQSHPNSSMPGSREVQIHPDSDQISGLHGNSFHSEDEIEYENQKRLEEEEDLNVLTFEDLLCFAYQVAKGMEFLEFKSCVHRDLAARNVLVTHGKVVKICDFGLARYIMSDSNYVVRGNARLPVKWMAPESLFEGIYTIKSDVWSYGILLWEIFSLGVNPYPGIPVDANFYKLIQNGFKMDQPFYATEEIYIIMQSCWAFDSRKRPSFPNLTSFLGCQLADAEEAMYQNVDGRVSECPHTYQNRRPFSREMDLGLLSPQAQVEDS

[6] = biological target: Vascular endothelial growth factor receptor 3 (Homo sapiens) (UniProt P35916); conditions: at 0.1 µM
[7] = biological target: Vascular endothelial growth factor receptor 3 (Homo sapiens) (UniProt P35916); conditions: at 1 µM
[8] = biological target: Macrophage colony-stimulating factor 1 receptor (Homo sapiens) (UniProt P07333); conditions: at 0.1 µM
[9] = biological target: Macrophage colony-stimulating factor 1 receptor (Homo sapiens) (UniProt P07333); conditions: at 1 µM
[10] = biological target: Tyrosine-protein kinase Fyn (Homo sapiens) (UniProt P06241); conditions: at 0.1 µM
Chain of Tyrosine-protein kinase Fyn (Homo sapiens) (P06241 2-537 limits assumed): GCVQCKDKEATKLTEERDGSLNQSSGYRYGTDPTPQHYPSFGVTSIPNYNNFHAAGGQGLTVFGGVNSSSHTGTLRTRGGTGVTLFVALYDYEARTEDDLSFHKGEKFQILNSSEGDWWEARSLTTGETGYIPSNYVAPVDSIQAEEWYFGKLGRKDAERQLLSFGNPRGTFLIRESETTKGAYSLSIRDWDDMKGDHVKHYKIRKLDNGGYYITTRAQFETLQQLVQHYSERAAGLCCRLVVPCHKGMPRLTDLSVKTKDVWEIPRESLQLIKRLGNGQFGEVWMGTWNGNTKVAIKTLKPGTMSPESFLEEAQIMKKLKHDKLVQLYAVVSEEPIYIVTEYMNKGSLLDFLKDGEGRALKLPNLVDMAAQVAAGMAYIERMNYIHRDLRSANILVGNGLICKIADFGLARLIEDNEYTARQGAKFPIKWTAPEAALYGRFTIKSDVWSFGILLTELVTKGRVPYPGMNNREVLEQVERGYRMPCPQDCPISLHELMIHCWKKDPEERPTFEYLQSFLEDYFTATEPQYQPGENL

Chain of Vascular endothelial growth factor receptor 3 (Homo sapiens) (P35916 whole entry): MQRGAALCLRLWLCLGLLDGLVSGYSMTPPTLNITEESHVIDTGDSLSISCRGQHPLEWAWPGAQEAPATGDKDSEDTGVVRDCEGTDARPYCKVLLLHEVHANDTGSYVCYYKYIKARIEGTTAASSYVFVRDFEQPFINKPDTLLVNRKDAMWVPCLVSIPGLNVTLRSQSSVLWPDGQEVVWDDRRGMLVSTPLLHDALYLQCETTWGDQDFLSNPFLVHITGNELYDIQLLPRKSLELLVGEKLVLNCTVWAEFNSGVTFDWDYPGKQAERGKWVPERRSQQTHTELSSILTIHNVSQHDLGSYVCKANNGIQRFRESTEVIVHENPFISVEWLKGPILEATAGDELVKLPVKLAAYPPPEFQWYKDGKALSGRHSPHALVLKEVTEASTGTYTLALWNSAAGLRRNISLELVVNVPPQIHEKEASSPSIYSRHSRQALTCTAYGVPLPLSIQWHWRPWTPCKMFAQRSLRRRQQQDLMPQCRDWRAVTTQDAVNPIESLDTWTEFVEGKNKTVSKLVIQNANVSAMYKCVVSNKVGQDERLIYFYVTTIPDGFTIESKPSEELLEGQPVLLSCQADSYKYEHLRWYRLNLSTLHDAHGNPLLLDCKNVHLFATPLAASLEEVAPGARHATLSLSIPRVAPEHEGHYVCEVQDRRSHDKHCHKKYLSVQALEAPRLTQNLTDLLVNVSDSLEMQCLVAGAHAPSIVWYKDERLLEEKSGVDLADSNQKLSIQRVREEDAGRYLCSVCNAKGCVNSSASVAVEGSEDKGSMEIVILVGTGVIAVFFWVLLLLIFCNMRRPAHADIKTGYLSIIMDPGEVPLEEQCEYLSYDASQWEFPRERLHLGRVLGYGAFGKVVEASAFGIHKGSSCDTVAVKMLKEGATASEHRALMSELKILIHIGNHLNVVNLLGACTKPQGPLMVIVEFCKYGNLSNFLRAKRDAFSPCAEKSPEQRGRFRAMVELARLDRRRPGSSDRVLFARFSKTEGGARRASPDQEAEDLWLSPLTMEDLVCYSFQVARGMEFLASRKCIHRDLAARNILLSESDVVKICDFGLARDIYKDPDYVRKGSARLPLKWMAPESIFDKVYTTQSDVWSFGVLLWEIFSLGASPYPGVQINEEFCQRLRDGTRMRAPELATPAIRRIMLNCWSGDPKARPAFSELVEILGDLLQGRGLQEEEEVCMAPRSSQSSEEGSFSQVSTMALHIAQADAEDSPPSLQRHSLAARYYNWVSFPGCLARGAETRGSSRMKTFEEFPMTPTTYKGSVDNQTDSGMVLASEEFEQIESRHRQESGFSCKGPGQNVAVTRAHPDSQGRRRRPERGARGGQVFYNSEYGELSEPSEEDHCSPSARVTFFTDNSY
Chain of Macrophage colony-stimulating factor 1 receptor (Homo sapiens) (P07333 whole entry): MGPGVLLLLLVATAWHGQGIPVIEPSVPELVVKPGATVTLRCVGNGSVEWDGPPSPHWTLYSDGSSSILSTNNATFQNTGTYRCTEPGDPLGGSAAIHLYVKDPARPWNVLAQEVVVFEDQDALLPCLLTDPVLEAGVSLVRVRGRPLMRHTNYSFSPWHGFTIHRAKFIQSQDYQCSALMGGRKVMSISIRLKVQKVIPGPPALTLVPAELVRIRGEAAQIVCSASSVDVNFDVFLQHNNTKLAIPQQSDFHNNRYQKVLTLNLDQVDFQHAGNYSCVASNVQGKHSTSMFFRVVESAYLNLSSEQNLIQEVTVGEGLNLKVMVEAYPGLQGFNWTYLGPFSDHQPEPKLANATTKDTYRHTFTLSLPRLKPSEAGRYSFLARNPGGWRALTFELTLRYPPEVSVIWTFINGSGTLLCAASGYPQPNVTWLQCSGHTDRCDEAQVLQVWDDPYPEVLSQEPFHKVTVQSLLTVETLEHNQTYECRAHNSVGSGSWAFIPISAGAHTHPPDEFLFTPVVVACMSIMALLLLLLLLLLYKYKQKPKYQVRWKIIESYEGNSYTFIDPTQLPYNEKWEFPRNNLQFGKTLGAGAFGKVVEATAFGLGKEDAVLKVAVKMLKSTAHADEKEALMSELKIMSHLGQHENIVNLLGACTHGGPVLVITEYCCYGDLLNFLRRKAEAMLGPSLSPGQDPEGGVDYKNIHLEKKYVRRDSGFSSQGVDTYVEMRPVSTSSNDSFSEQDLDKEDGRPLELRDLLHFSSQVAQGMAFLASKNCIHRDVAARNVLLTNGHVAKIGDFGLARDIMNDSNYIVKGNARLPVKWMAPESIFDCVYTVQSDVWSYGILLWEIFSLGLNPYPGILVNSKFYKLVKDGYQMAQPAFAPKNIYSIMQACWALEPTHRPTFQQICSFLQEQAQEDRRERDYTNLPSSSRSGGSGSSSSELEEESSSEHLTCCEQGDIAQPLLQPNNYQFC
Chain of Serine/threonine-protein kinase PLK1 (Homo sapiens) (P53350 whole entry): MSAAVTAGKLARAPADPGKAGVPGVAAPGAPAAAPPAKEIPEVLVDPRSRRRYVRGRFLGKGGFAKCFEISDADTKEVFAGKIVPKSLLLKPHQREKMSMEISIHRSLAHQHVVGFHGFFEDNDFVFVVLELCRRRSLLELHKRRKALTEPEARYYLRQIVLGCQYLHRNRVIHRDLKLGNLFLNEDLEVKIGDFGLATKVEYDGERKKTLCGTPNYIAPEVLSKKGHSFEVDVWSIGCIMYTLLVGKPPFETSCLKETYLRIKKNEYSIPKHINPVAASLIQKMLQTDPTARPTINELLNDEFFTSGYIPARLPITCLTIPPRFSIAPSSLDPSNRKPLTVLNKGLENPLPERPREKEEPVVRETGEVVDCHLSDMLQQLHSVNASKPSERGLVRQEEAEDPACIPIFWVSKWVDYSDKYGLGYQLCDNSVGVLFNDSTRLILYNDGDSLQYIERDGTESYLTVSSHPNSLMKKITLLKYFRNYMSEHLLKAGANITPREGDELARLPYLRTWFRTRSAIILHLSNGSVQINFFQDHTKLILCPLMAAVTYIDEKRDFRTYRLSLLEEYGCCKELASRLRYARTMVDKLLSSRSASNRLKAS

CC(C)c1ccc(-c2cc(-c3c[nH]nc3-c3ccccn3)ccn2)cc1
inhibition [1]: 2.93%
inhibition [2]: 0.48%
inhibition [3]: 0.41%
inhibition [4]: 2.65%
inhibition [5]: 1.71%
inhibition [6]: 1.37%
inhibition [7]: 5.15%
inhibition [8]: 0.03%
inhibition [9]: 3.63%
inhibition [10]: 1.14%

N#Cc1cccc(Nc2ncc(-c3ccccc3)o2)c1
inhibition [1]: 4.83%
inhibition [2]: 2.12%
inhibition [3]: 1.8%
inhibition [4]: 6.6%
inhibition [5]: 9.89%
inhibition [6]: -0.11%
inhibition [7]: 3.1%
inhibition [8]: 3.05%
inhibition [9]: 14.6%
inhibition [10]: 1.43%

COc1c(C(N)=O)cc(-c2ccc(Cl)cc2)cc1-c1ccc(S(N)(=O)=O)cc1
inhibition [1]: 5.67%
inhibition [2]: 4.84%
inhibition [3]: 8.71%
inhibition [4]: 11.8%
inhibition [5]: 0.7%
inhibition [6]: 2.5%
inhibition [7]: 0.39%
inhibition [8]: 5.24%
inhibition [9]: 4.74%
inhibition [10]: 1.12%

CN(c1ccc(NC(=O)NCCN2CCOCC2)cc1)c1ccnc(Nc2ccc(CS(C)(=O)=O)cc2)n1
inhibition [1]: 4.91%
inhibition [2]: 0.46%
inhibition [3]: 1.42%
inhibition [4]: 6.2%
inhibition [5]: 19.9%
inhibition [6]: 4.1%
inhibition [7]: 20.6%
inhibition [8]: 79.7%
inhibition [9]: 97%
inhibition [10]: 0.52%

Cc1cc(O)cc(C)c1/C=C/c1cncc(C(N)=O)c1
inhibition [1]: 0.49%
inhibition [2]: 2.01%
inhibition [3]: 1.27%
inhibition [4]: 4.3%
inhibition [5]: 2.14%
inhibition [6]: 1.77%
inhibition [7]: 0.45%
inhibition [8]: 5.27%
inhibition [9]: 31.3%
inhibition [10]: 5.86%

Nc1nccc(-c2c(-c3ccc(F)cc3)ncn2C2CCNCC2)n1
inhibition [1]: 3.57% and -1.29%
inhibition [2]: -0.73% and -0.83%
inhibition [3]: 0.68% and 2.5%
inhibition [4]: -4.46% and 0.75%
inhibition [5]: 4.31% and -2.1%
inhibition [6]: 0.55% and 1.51%
inhibition [7]: -0.68% and 1.04%
inhibition [8]: -0.4% and 1.93%
inhibition [9]: 0.46% and 3.61%
inhibition [10]: -0.69% and 0.67%

CS(=O)(=O)CCNCc1ccoc1-c1ccc2ncnc(Nc3ccc(OCc4ccccc4)cc3)c2c1
inhibition [1]: 1.8%
inhibition [2]: 2.42%
inhibition [3]: 3.33%
inhibition [4]: 3.38%
inhibition [5]: 2.16%
inhibition [6]: 2.25%
inhibition [7]: 2.83%
inhibition [8]: -0.38%
inhibition [9]: 6.09%
inhibition [10]: 1.81%

NS(=O)(=O)c1ccc(N/N=C2\C(=O)Nc3ccc(C(=O)NCc4ccncc4)cc32)cc1
inhibition [1]: 9.05%
inhibition [2]: 3.77%
inhibition [3]: 2.52%
inhibition [4]: 37.6%
inhibition [5]: 34.3%
inhibition [6]: 16.7%
inhibition [7]: 48.7%
inhibition [8]: 3.12%
inhibition [9]: 8.74%
inhibition [10]: 9.13%

O=C(O[C@H]1CN[C@H](C#Cc2cc3ncnc(Nc4ccc5c(ccn5Cc5cc(F)ccc5F)c4)c3s2)C1)N1CCOCC1
inhibition [1]: 12.3%
inhibition [2]: 4.51%
inhibition [3]: 10.8%
inhibition [4]: 11%
inhibition [5]: -1.27%
inhibition [6]: 4.34%
inhibition [7]: 4.77%
inhibition [8]: 2.09%
inhibition [9]: 15.5%
inhibition [10]: 4.48%

CCCNc1cccc(-n2ncc3c(N/N=C/c4ccncc4)ncnc32)c1
inhibition [1]: 0.45%
inhibition [2]: -0.12%
inhibition [3]: 0.93%
inhibition [4]: 4%
inhibition [5]: 31.9%
inhibition [6]: 11.3%
inhibition [7]: 40.7%
inhibition [8]: 3.81%
inhibition [9]: 17.6%
inhibition [10]: 8.6%

Nc1nonc1-c1nc2cnccc2n1C1CC1
inhibition [1]: 1.51% and 3.66%
inhibition [2]: 3.84% and 2.82%
inhibition [3]: 5.97% and 4.56%
inhibition [4]: 5.61% and 5.02%
inhibition [5]: 7.78% and 5.95%
inhibition [6]: 5.27% and -4.56%
inhibition [7]: 21.9% and 17.5%
inhibition [8]: 3.87% and 1.25%
inhibition [9]: 10.1% and 8.4%
inhibition [10]: 1.35% and -1.92%

O=C(O[C@H]1CN[C@H](C#Cc2cc3ncnc(Nc4ccc5c(cnn5Cc5ccccc5)c4)c3s2)C1)N1CCOCC1
inhibition [1]: -0.45%
inhibition [2]: -1.27%
inhibition [3]: 1.79%
inhibition [4]: 5.51%
inhibition [5]: 2.81%
inhibition [6]: 1.1%
inhibition [7]: 1.5%
inhibition [8]: -6.02%
inhibition [9]: 4.04%
inhibition [10]: 1.79%

Cc1nnc(-c2cccc(-c3ccc(C(=O)NCC4CC4)cc3)c2)o1
inhibition [1]: 7.69%
inhibition [2]: 4.37%
inhibition [3]: 3.89%
inhibition [4]: 9.53%
inhibition [5]: 0.86%
inhibition [6]: 4.47%
inhibition [7]: -1.03%
inhibition [8]: 2.5%
inhibition [9]: 1.96%
inhibition [10]: 1.1%

CN1CCC(C(=O)Nc2n[nH]c3nc(-c4ccc(O)cc4)c(Br)cc23)CC1
inhibition [1]: 13.7% and 6.47%
inhibition [2]: 6% and 2.01%
inhibition [3]: 2.87% and 3.17%
inhibition [4]: 16.1% and 0.86%
inhibition [5]: 1.05% and 6.99%
inhibition [6]: -8.86% and 1.93%
inhibition [7]: 2.2%
inhibition [8]: -1.7% and 0.14%
inhibition [9]: 0.92% and 5.04%
inhibition [10]: 0.13% and 0.97%

COc1cc(N2CCN(C(C)C)CC2)ccc1Nc1nc(Nc2cccc(F)c2C(=O)O)c2cc[nH]c2n1
inhibition [1]: 4.56%
inhibition [2]: 6.28%
inhibition [3]: 29.6%
inhibition [4]: 62.3%
inhibition [5]: 12.6%
inhibition [6]: 2.54%
inhibition [7]: -0.47%
inhibition [8]: 2.82%
inhibition [9]: 2.24%
inhibition [10]: -0.12%
